Measured values as given in PubChem BioAssay AID504332 (National Center for Advancing Translational Sciences (NCATS), 2011).
The campaign covered roughly 350,000 compounds. About 31,000 (8.9%) were called active. Not shown: some 15% with an inconclusive outcome. The list comes from a sample in which actives are over-represented; it also holds similar structures and randomly drawn compounds. Unmarked numbers belong to inactive results. Calls come from the whole dose curve; as a rule, active = well fitted inhibition curve with a large enough effect; inconclusive = small, poorly fitted or top-dose-only effect; inactive = no such curve, though single readings can be large or run the other way.

The molecules below were run against Histone-lysine N-methyltransferase EHMT2 (Homo sapiens) (UniProt Q96KQ7) (assay: qHTS Assay for Inhibitors of Histone Lysine Methyltransferase G9a). Details: G9a H3K9 monomethylation, AlphaScreen, 2 h; series mostly up to 59 µM; activity, negative = inhibition: at the top concentration.
Histone-lysine N-methyltransferase EHMT2 (Homo sapiens), sequence (Q96KQ7 913-1193 limits assumed): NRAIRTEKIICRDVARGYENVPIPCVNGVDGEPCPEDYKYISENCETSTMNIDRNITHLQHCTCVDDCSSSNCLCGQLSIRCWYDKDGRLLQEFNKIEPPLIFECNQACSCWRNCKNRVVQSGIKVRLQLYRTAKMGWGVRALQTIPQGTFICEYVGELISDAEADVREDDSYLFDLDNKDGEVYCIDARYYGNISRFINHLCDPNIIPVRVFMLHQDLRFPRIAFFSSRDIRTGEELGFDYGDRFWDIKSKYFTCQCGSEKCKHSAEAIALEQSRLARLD
Method in brief: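 AlphaScreen detection with an anti-monomethyl H3K9 antibody quantified product after a 2 h room-temperature reaction containing 500 nM biotinylated H3K9 peptide, 20 µM SAM and 20 nM enzyme, which had been preincubated 15 min with compound.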
% is set by controls: 0 for no effect and ±100 for the full control effect; potency is the fitted concentration of half-maximal effect.
Note: nearly all actives have a fitted effect of over 75% in size.

Row | Structure (SMILES) | activity, negative = inhibition | Potency
1 | COc1ccc(NS(=O)(=O)c2ccc(C)c(C(=O)NNC(=O)c3csc(N4CCOCC4)n3)c2)cc1 | 2.43% [at 102 µM] | 
2 | CN(CC(=O)Nc1cccc(C(F)(F)F)c1)S(=O)(=O)c1cccs1 | -7.08% | 
3 | CC(C)(C)c1cc(C(=O)NCc2cccnc2)ccn1 | 17.8% [at 0.501 µM] | 
4 | COc1ccccc1N1CC(C(=O)NCCN2C(=O)S/C(=C\c3cccnc3)C2=O)CC1=O (configuration not stated) | 2.97% [at 12.7 µM] | 
5 | COc1ccc(-c2nc(CN3CCC(C(=O)NCCN(CC(C)C)CC(C)C)CC3)c(C)o2)cc1OC | -43.1% | 
6 | O=C(CSc1nnc(-c2cccs2)n1-c1ccccc1)NCc1ccco1 | -5.59% [at 12.7 µM] | 
7 | Cc1ccc(-c2nn(-c3ccccc3)cc2/C=C2\SC(=S)N(CCCCCC(=O)O)C2=O)o1 |  | 3.98 µM (active)
8 | CCNC(=O)CC1C(=O)N(c2ccc(F)cc2)C(=O)N1Cc1ccc(C)cc1 (configuration not stated) | -4.01% | 
9 | CN(C)CCOC(=O)C(c1ccccc1)C1(O)CCCC1 (configuration not stated) | 4.21% [at 2.33 µM] | 
10 | CC(C)c1ccc(NC(=O)NC2CCCCC2)cc1 | 1.01% | 
11 | O=C(c1ccco1)n1nc(-c2ccc(Cl)cc2)nc1NCc1ccccc1 | -2.33% | 
12 | COc1ccc(-c2nn(CC(=O)NC3CCCC3)c3c2cnc2ccc(F)cc23)cc1 | 4.34% | 
13 | CC(=O)Nc1c2c(nn1-c1cccc(C)c1)CSC2 | 7.68% | 
14 | Oc1ccc(C2Nc3cccc4cccc(c34)N2)cc1 |  | 25.1 µM (active)
15 | CCCCC(CC(C)O)c1n[nH]c(=S)n1-c1ccccc1 (configuration not stated) |  | 5.01 µM (active)
16 | O=C(Cn1c(-c2cccs2)cc2ccccc21)NCCc1ccc(Cl)cc1 | 8.69% | 
17 | CC(O)COc1ccccc1 (configuration not stated) | 25.5% | 
18 | Cc1ccc(C(=O)Nc2cccc3ncccc23)cc1[N+](=O)[O-] | 35.3% [at 12.7 µM] | 
19 | CCC1C(=O)NCCN1C(=O)c1ccc2nc(Cc3ccc(OC)cc3)oc2c1 (configuration not stated) | -13.6% [at 102 µM] | 
20 | CC(NS(=O)(=O)c1ccc(OCC(=O)N2CCCC2)cc1)c1ccccc1 (configuration not stated) | 3.21% [at 102 µM] | 
21 | Cc1ccc(/C=N/NC(=O)CSc2nc3ccccc3o2)cc1 | 11.8% | 

Row | Structure (SMILES) | activity, negative = inhibition | Potency
22 | COc1ccc(CCC(=O)NCCc2csc(-c3ccc(Cl)cc3)n2)cc1 | 14.9% | 
23 | Cc1ccc(-c2nc3ccccn3c2Nc2c(C)cccc2C)o1 |  | 12.6 µM (active)
24 | O=C(NCCc1ccco1)C(=O)NCCC1CCCCN1S(=O)(=O)c1ccccc1 (configuration not stated) | 10.9% [at 0.501 µM] | 
25 | CC1CN(C(=S)Nc2ccc(S(N)(=O)=O)cc2)CC(C)O1 (configuration not stated) | 38.7% [at 102 µM] | 
26 | CCC(CC)c1nnc(NC(=O)/C=C/c2ccco2)s1 | 11.7% | 
27 | O=C(CSc1cccc[n+]1[O-])NCCCc1ccccc1 | 4.67% [at 102 µM] | 
28 | COc1ccc(C)cc1NC(=O)CSc1ccc(Cl)cc1 | 68% | 
29 | CN1CCN(c2oc(-c3ccc(COc4ccc(Cl)cc4)o3)nc2C#N)CC1 |  | 11.2 µM (active)
30 | CCN(CC)S(=O)(=O)c1ccc(N2CCOCC2)c(NC(=O)C2COc3ccccc3O2)c1 (configuration not stated) | -11.4% | 
31 | CC1=C(C(=O)OCC2CCCCC2)C(c2c(F)cccc2Cl)CC(=O)N1 (configuration not stated) | 7.87% | 
32 | CC(=O)N1CCCc2ccc(NS(=O)(=O)c3ccc(F)cc3F)cc21 | -4.23% [at 12.7 µM] | 
33 | CCOC(=O)C(Cc1ccccc1)NC(=O)CCc1c(C)nc2c(c(C)nn2-c2ccc(C)c(C)c2)c1C (configuration not stated) | 1.4% | 
34 | O=C(/C=C/c1ccccc1[N+](=O)[O-])OCC(=O)N1CCCC1 | 11.7% [at 12.7 µM] | 
35 | CCOc1ccc(N/C(N)=N/c2nc(C)c(C)c(=O)[nH]2)cc1 |  | 50.1 µM (active)
36 | CC(=O)NC(=S)Nc1ccc(NC(=O)c2cccnc2)cc1 | -0.83% [at 102 µM] | 
37 | CC(C)N(C(=O)CSc1nnc(NC2CC2)s1)c1ccccc1 | -6.53% [at 0.501 µM] | 
38 | Cn1c(=O)c2c(SCC(=O)NCC3CCCO3)nc(-c3ccccc3F)nc2n(C)c1=O (configuration not stated) | 3.42% | 
39 | CC(C)(C)c1ccc(S(=O)(=O)N2CCN(C(=O)c3cc(-c4ccc(Br)cc4)n[nH]3)CC2)cc1 | 25.6% | 
40 | COc1cc(OC)cc(C(=O)NCCc2csc3nc(-c4ccccc4F)nn23)c1 | 0.667% | 
41 | O=C(CC1C(=O)NCCN1CC(c1ccccc1)c1ccccc1)NCCc1cn[nH]c1 (configuration not stated) |  | 44.7 µM (active)
42 | Cc1ccc(N2C(=O)C3C(c4ccccc4)(C2=O)C3(c2ccccc2)c2ccccc2)cc1 (configuration not stated) | 28.9% [at 12.7 µM] | 

Row | Structure (SMILES) | activity, negative = inhibition | Potency
43 | CN(Cc1ccccc1)C(=O)c1cn(C)c2ccc(S(=O)(=O)N(C)C3CCCCC3)cc2c1=O | -1.49% | 
44 | COc1ccccc1C1=Nc2cccc3cccc(c23)N1 | 39.6% [at 0.501 µM] | 
45 | CCc1ccc(CN(Cc2ccco2)C(=O)c2ccccc2Cl)cc1 | 27.6% | 
46 | CCOC(=O)c1ccc(N2C(=O)CC(N3CCC(C(=O)OCC)CC3)C2=O)cc1 (configuration not stated) |  | 35.5 µM (active)
47 | Cc1nonc1C1CCCN1C(=O)c1cc(COc2cccc(C(F)(F)F)c2)on1 (configuration not stated) | 24.4% [at 102 µM] | 
48 | COC(=O)c1cc(-c2cccs2)nc2ccccc12 | 17% [at 2.33 µM] | 
49 | CC(C)(C)NC(=O)NCc1ccco1 | 9.25% [at 102 µM] | 
50 | O=C(COC(=O)c1c(Cl)cccc1Cl)Nc1cccc(S(=O)(=O)NC2=NCCCCC2)c1 | -0.124% [at 12.7 µM] | 
51 | CC(C)(C)c1ccc(CN2C(=O)c3ccccc3S2(=O)=O)cc1 | 87% [at 102 µM] | 
52 | CCn1c(C)c(C)c2cc(C(=O)N3CCN(c4cccc(C)c4C)CC3)ccc21 |  | 39.8 µM (active)
53 | O=C(CN1CCc2ccccc21)NC(c1ccccc1)c1ccccc1 |  | 39.8 µM (active)
54 | c1nnc2c3c4c(sc3ncn12)CCC4 | -3.04% | 
55 | NS(=O)(=O)c1ccc2nc(NC(=O)C3=COCCO3)sc2c1 | 36.2% | 
56 | COc1ccc(Cl)cc1NC(=O)CN(C)C(=O)CNC(=O)C12CC3CC(CC(C3)C1)C2 | 7.61% [at 12.7 µM] | 
57 | Cc1ccc2[nH]cc(CCCN3C(=O)c4ccccc4C3=O)c2c1 |  | 44.7 µM (active)
58 | COc1ccc(Cl)cc1NC(=O)CN(C)C(=O)c1cc(-c2cccs2)nn1-c1ccccc1 | 8.22% [at 0.501 µM] | 
59 | CCC(=O)Nc1ccc(S(=O)(=O)Nc2c(NC)c3ccccc3oc2=O)cc1 | 2.23% | 
60 | CCOc1cc(/C=C/c2nc3ccccc3c(=O)[nH]2)cc(Br)c1OC |  | 50.1 µM (active)
61 | CC(C)c1nc(SCC(=O)Nc2cccc(C(=O)O)c2)c2c3c(sc2n1)CCCC3 | -2.84% [at 102 µM] | 
62 | Cc1ccsc1/C=C1\SC(N2CCOCC2)=NC1=O | 12.5% [at 12.7 µM] | 
